In the library only some 2% were active in any assay of this set; here they are far more common.
M1 ag parental: nonselective activator or artifact in parental CHO-K1 cells | Fluo-8 calcium fluorescence; scaled to maximal ATP response, vehicle zero | activation, % at 3 µM | AID 602248 | actives 0.48% (n = 360,000); in the data active = activation above about 15%;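 also: untransfected CHO-K1 host cells lacking M1 receptor as counterscreen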
CHO-K1 Ca antag: counter-screen for M1 antagonists: effect in parental CHO-K1 cells. ATP-induced calcium, Fluo-8 fluorescence. inhibition, % at 3 µM. actives 0.6% (n = 360,000). AID 602250;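 active = inhibition above a per-plate cutoff, the plate's mean sample inhibition plus 3 SD, cut at about 24% in these data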
M4 PAM: potentiates acetylcholine response at human M4 receptor; CHO-K1 hM4/Gqi5, Fluo-8 calcium fluorescence, ACh EC20; 0% = ACh EC20, 100% = maximal ACh; activation, % at 3 µM; actives 0.4% (n = 360,000); AID 624126;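 active = activation above its plate's cutoff, the mean activation of sample wells plus 3 SD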
Target sequence (P08173 whole entry, looked up): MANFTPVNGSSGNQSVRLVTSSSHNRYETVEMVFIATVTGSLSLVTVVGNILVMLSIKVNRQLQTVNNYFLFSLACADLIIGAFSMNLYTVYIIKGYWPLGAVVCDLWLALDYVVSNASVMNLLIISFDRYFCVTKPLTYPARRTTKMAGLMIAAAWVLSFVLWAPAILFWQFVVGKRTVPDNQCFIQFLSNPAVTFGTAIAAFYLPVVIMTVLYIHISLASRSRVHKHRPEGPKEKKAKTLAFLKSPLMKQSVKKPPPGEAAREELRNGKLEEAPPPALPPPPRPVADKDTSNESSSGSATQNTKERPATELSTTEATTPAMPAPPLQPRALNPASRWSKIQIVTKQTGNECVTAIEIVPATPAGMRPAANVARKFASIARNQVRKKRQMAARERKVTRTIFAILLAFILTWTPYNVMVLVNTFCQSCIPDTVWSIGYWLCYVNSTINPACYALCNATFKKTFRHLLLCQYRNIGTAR
CHRM4 antagonist: CHRM4 antagonism in calcium assay; P08173; CHO-hM4 cells, ACh EC80, Fluo-8 calcium fluorescence; inhibition, % at 3 µM; actives 0.73% (n = 360,000); AID 624125;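 active = inhibition above its plate's cutoff, the mean inhibition of sample wells plus 3 SD, cut at about 27% in these data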
M4 ag: agonists of human muscarinic M4 receptor (CHRM4); actives 0.14% (n = 360,000); activation, % at 3 µM; CHO-K1 hM4/Gqi5, Fluo-8 calcium fluorescence; vehicle 0%, full acetylcholine response 100%; P08173;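 active = activation above the run mean over all test wells plus 3 SD, cut at about 32% in these data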;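 also: peak over basal fluorescence ratio per well then scaled between controls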
CHO-K1 Ca PAM: M1 PAM counterscreen hit in parental CHO-K1 cells | ATP EC20, Fluo-8 calcium fluorescence; 0% at ATP EC20, 100% at ATP max | activation, % at 3 µM | actives 0.02% (n = 360,000);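 active = activation above the run cutoff, the mean activation of all test compounds plus 3 SD, cut at about 40% in these data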;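 also: peak over basal fluorescence ratio in a 140 s read after ATP addition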
A number is an active result.

What do the screens show for `CCCS(=O)(=O)n1nc(-c2ccc(C)cc2)cc1N`?
M1 ag parental: inactive; CHO-K1 Ca antag: inactive; M4 PAM: inactive; CHRM4 antagonist: inactive; M4 ag: inactive; CHO-K1 Ca PAM: inactive

How did CCN(CC)c1cc2c(c3c1ccn3C)C1CCC2C1 (centres undefined) do in these assays?
M1 ag parental: inactive; CHO-K1 Ca antag: 25; M4 PAM: inactive; CHRM4 antagonist: inactive; M4 ag: inactive; CHO-K1 Ca PAM: inactive

How did O=C(CCn1c(=S)oc2ccccc21)Nc1ccccc1F do in these assays?
M1 ag parental: inactive; CHO-K1 Ca antag: 26; M4 PAM: inactive; CHRM4 antagonist: inactive; M4 ag: inactive; CHO-K1 Ca PAM: inactive

Results for Cc1ccc(S(=O)(=O)N(C)c2ccc(OCC(=O)Nc3cccc(-n4cnnn4)c3C)cc2)cc1 ?
M1 ag parental: inactive; CHO-K1 Ca antag: inactive; M4 PAM: inactive; CHRM4 antagonist: inactive; M4 ag: inactive; CHO-K1 Ca PAM: inactive

What do the screens show for `Cc1cccc(N2CCN(C(=O)Cn3nc(C)n4cccc4c3=O)CC2C)c1` (centres undefined)?
M1 ag parental: inactive; CHO-K1 Ca antag: inactive; M4 PAM: inactive; CHRM4 antagonist: inactive; M4 ag: inactive; CHO-K1 Ca PAM: inactive

What do the screens show for `Cc1ccc(-c2csc(NC(=O)C3=NN(C4CCS(=O)(=O)C4)C(=O)CC3)n2)cc1` (centres undefined)?
M1 ag parental: inactive; CHO-K1 Ca antag: inactive; M4 PAM: inactive; CHRM4 antagonist: inactive; M4 ag: inactive; CHO-K1 Ca PAM: inactive

How did CC(C)c1ccc(Nc2n[nH]c(=S)s2)cc1 do in these assays?
M1 ag parental: inactive; CHO-K1 Ca antag: 28; M4 PAM: inactive; CHRM4 antagonist: inactive; M4 ag: inactive; CHO-K1 Ca PAM: inactive

How did Cc1ccc(C)c(Cn2nnc(C(=O)Nc3ccc4c(c3)OCCO4)c2N)c1 do in these assays?
M1 ag parental: inactive; CHO-K1 Ca antag: inactive; M4 PAM: inactive; CHRM4 antagonist: inactive; M4 ag: inactive; CHO-K1 Ca PAM: inactive

Results for CN1CCCN=C1COC(=O)C(O)(c1ccccc1)C1CCCCC1 (centres undefined) ?
M1 ag parental: inactive; CHO-K1 Ca antag: inactive; M4 PAM: inactive; CHRM4 antagonist: 99; M4 ag: inactive; CHO-K1 Ca PAM: inactive

Results for CCCC(=O)N(C1CC(C)C(C#N)(C#N)C1(C#N)C#N)N(C)C (centres undefined) ?
M1 ag parental: inactive; CHO-K1 Ca antag: inactive; M4 PAM: inactive; CHRM4 antagonist: 47.2; M4 ag: inactive; CHO-K1 Ca PAM: inactive

How did O=C(Nc1ccc(-n2ccc(C(F)(F)F)n2)cc1)Nc1cccc(Cl)c1 do in these assays?
M1 ag parental: inactive; CHO-K1 Ca antag: 30; M4 PAM: inactive; CHRM4 antagonist: 27; M4 ag: inactive; CHO-K1 Ca PAM: inactive

What do the screens show for `COc1ccc(-n2c(C)cc(-c3cn4cccc(C)c4n3)c2C)cc1`?
M1 ag parental: inactive; CHO-K1 Ca antag: inactive; M4 PAM: inactive; CHRM4 antagonist: inactive; M4 ag: inactive; CHO-K1 Ca PAM: inactive

How did COc1ccc(S(=O)(=O)N2CCCCC2c2cc(C(=O)Nc3ccccc3)no2)cc1 (centres undefined) do in these assays?
M1 ag parental: inactive; CHO-K1 Ca antag: inactive; M4 PAM: inactive; CHRM4 antagonist: inactive; M4 ag: inactive; CHO-K1 Ca PAM: inactive

What do the screens show for `COc1ccc(-c2csc(N(CCCN(C)C)C(=O)c3ccc(Br)cc3)n2)cc1`?
M1 ag parental: inactive; CHO-K1 Ca antag: inactive; M4 PAM: 47; CHRM4 antagonist: inactive; M4 ag: inactive; CHO-K1 Ca PAM: inactive

What do the screens show for `Cc1cc(C)c(C(=O)C(C)OC(=O)c2ccc(Cl)nc2)cc1C` (centres undefined)?
M1 ag parental: inactive; CHO-K1 Ca antag: inactive; M4 PAM: inactive; CHRM4 antagonist: inactive; M4 ag: inactive; CHO-K1 Ca PAM: inactive

What do the screens show for `O=C(Nc1ccc2c(c1)OCCO2)C(c1cc2ccccc2o1)N1CCN(C/C=C/c2ccccc2)CC1` (centres undefined)?
M1 ag parental: inactive; CHO-K1 Ca antag: inactive; M4 PAM: inactive; CHRM4 antagonist: inactive; M4 ag: inactive; CHO-K1 Ca PAM: 45.7

Results for CCC1CCCCN1Cc1nc(Cc2ccccc2Cl)no1 (centres undefined) ?
M1 ag parental: inactive; CHO-K1 Ca antag: inactive; M4 PAM: inactive; CHRM4 antagonist: inactive; M4 ag: inactive; CHO-K1 Ca PAM: inactive

What do the screens show for `CC(C)CC(=O)NC(Nc1ccc([N+](=O)[O-])cc1)C(Cl)(Cl)Cl` (centres undefined)?
M1 ag parental: 16.4; CHO-K1 Ca antag: inactive; M4 PAM: inactive; CHRM4 antagonist: inactive; M4 ag: inactive; CHO-K1 Ca PAM: inactive

Compound activity from PubChem BioAssay.
